Measured values taken from PubChem BioAssay (NCATS).
Results filed as inconclusive are left out. Calls of active or inactive are those of the source. Calls follow the shape of the dose curve; as a rule, active = well fitted curve in the direction sought with a large enough effect; inconclusive = small, poorly fitted or top-dose-only effect, or another doubt; inactive = no such curve, though single readings can be large; an effect the other way counts as inactive or inconclusive.

Assays:
[1] = biological target: Protein phosphatase 1D (Homo sapiens) (UniProt O15297); assay: RapidFire Mass Spectrometry qHTS Assay for Modulators of WT P53-Induced Phosphatase 1 (WIP1) (AID 1347424); conditions: WIP1 dephosphorylation of phosphopeptide, RapidFire MS; series mostly up to 63 µM;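 also: amount of dephosphorylated VEPPL-S-QETFS peptide product formed by WIP1; plate controls were DMSO wells for no effect and GSK830371 inhibitor control at 10 µM for full effect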
In short: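 RapidFire mass spectrometry measured dephosphorylated peptide after 5 min room-temperature reaction of 2 uM VEPPL-pS-QETFS with 10 nM WIP1 (50 mM Tris-HCl pH 7.5, 30 mM MgCl2, 0.1 mM EGTA, BSA), following 1 hr compound preincubation; 1 uM isotope-labelled product standard.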

[2] = biological target: Protein phosphatase 1D (Homo sapiens) (UniProt O15297); assay: Rhodamine-PBP qHTS Assay for Modulators of WT P53-Induced Phosphatase 1 (WIP1) (AID 1347425); conditions: recombinant WIP1, Rhodamine-PBP phosphate fluorescence, real-time; series mostly up to 57.5 µM; also: % of control where 0% means no effect
In short: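 5 nM WIP1 + 10 uM Rh-PBP, 50 mM Tris pH 7.5, 30 mM MgCl2, 1 mM TCEP, 0.1 mM EGTA, BSA; cpds pinned, 1 hr RT; + 10 uM phosphopeptide; fluorescence 1-min reads x 11 min; delta = f1 - f0.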

[3] = Primary qHTS for inhibitors of La Crosse Virus (LACV) - induced cell death in SH-SY5Y cells (AID 1508616); conditions: SH-SY5Y LACV cytopathicity rescue, ATP luminescence, 6 d; series mostly up to 4.29 µM;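 also: top concentration of the series differs between compounds; 0% = infected DMSO wells and 100% = uninfected DMSO wells; higher means more rescue of cells from virus-induced death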
In short: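 Screening measures cell viability in LACV-infected SH-SY5Y cultures. Compound was added before virus (0.01 MOI), and ATP was detected by luminescence 6 days later.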

[4] = biological target: Calcium and integrin-binding protein 1 (Homo sapiens) (UniProt Q99828); assay: Primary qHTS for Identification of Calcium Integrin Binding Protein 1 (CIB1) Competitor (AID 1508620); conditions: CIB1-GST / FITC-alphaIIb peptide fluorescence polarization; series mostly up to 114 µM;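 also: GST tagged CIB1 binding a fluorescein labelled alphaIIb integrin peptide tracer; top concentration of the series differs between compounds; % is scaled to controls: 0 for no effect and ±100 for the full control effect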
In short: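 CIB1-GST (1 uM final) and compound incubated 15 min at room temperature before adding FITC-alphaIIb peptide tracer (100 nM final). Competition for binding read by fluorescence polarization (ex 480, em 540) after another 15 min at room temperature.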

Sequence of Protein phosphatase 1D (Homo sapiens) (O15297 whole entry, looked up): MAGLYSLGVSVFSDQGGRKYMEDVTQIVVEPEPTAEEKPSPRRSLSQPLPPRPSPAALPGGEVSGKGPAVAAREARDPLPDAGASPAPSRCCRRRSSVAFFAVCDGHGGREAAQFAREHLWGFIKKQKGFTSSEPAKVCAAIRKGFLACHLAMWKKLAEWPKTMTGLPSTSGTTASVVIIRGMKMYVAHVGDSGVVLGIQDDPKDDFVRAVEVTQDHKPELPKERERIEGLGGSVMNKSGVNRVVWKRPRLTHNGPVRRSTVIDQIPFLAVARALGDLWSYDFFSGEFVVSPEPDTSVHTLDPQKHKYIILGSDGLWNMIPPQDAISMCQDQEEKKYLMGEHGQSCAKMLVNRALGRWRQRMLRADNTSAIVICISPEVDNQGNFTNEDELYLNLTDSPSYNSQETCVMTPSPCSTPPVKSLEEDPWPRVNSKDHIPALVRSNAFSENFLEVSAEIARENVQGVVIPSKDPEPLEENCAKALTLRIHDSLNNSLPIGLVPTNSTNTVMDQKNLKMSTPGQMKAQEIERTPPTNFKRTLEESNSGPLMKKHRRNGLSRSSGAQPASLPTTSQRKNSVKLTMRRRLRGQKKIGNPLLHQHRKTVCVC
Sequence of Calcium and integrin-binding protein 1 (Homo sapiens) (Q99828 whole entry, looked up): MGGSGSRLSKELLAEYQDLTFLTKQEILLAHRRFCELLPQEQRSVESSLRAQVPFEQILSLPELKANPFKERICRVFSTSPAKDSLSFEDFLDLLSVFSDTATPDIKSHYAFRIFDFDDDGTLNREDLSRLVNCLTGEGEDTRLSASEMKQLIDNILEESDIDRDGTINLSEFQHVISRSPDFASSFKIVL

O=C(O)CCC(=O)Nc1ccc(S(=O)(=O)Nc2nccs2)cc1
inactive: Potency [1] | outcome [2] | outcome [3] | Potency [4]

O=C(Oc1cccc2cccnc12)c1ccccc1
inactive: Potency [1] | outcome [2] | outcome [3] | Potency [4]

CCNC(=O)NCc1cccc(Cl)c1
inactive: Potency [1] | outcome [2] | outcome [3] | Potency [4]

Clc1cccc(C(c2ccc3nc[nH]c3c2)n2ccnc2)c1 (configuration not stated)
inactive: Potency [1] | outcome [2] | outcome [3] | Potency [4]

O=C(O)Cc1csc(-c2ccc(Cl)cc2)n1
inactive: Potency [1] | outcome [2] | outcome [3] | Potency [4]

O=C1C(O)=C(O)C(=O)C(O)=C1O
inactive: Potency [1] | outcome [2] | outcome [3] | Potency [4]

COc1ccc(C(=O)c2ccccc2)c(O)c1
inactive: Potency [1] | outcome [2] | outcome [3] | Potency [4]

N=C(N)N1CCc2ccccc2C1
inactive: activity change, negative = inhibition [1] -1.79% [at 6.17 µM] | activity change, negative = inhibition [2] -1.93% [at 4.81 µM] | activity change [3] -3.22% [at 0.431 µM] | activity change, negative = inhibition [4] -1.23% [at 12.4 µM]

C/C=C/C=N/NC(=O)c1ccncc1
inactive: Potency [1] | outcome [2] | outcome [3] | Potency [4]

NC(=O)C1(N2CCCCC2)CCN(CCCC(=O)c2ccc(F)cc2)CC1
inactive: Potency [1] | outcome [2] | outcome [3] | Potency [4]

Cc1nc(-c2ccc(Cl)cc2)oc1COC(C)(C)C(=O)O
inactive: Potency [1] | outcome [2] | outcome [3] | Potency [4]

C[N+]1(C)CCC(=C(c2ccccc2)c2ccccc2)CC1
inactive: Potency [1] | outcome [2] | outcome [3] | Potency [4]

O=C(Nc1cccc(C2=NCCN2)c1)Nc1cccc(C2=NCCN2)c1
inactive: Potency [1] | outcome [2] | outcome [3] | Potency [4]
